From ChEMBL document CHEMBL1961873, “Compounds: GSK PKIS; Assays: Nanosyn kinase panel” (2012) come the findings set out here.

Experiment [1] has as its target RAF proto-oncogene serine/threonine-protein kinase (Homo sapiens) (UniProt P04049). The following applies: at 1 µM.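 Note: values are the mean percent inhibition of CRAF.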
The target in experiment [2] is T1, Interleukin-1 receptor-associated kinase 4 (Homo sapiens) (UniProt Q9NWZ3).
T1 sequence (whole entry): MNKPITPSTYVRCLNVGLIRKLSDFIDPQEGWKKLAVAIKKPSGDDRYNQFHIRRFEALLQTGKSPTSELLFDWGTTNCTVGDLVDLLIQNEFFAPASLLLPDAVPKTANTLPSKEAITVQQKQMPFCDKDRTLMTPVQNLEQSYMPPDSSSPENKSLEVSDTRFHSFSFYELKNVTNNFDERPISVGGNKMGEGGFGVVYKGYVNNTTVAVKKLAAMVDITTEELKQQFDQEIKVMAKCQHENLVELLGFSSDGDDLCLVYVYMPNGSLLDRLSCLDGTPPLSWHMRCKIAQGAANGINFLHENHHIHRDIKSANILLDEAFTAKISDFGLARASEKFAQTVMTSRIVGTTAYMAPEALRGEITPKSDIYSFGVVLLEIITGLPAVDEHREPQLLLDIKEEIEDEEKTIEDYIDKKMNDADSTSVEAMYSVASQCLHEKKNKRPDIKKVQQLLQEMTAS
The following applies: at 0.1 µM.

Experiment [3] deals with T1, Interleukin-1 receptor-associated kinase 4 (Homo sapiens). To be noted: at 1 µM.
The target of experiment [4] is Leucine-rich repeat serine/threonine-protein kinase 2 (Homo sapiens) (UniProt Q5S007). The following applies: at 0.1 µM.
Sequence of Leucine-rich repeat serine/threonine-protein kinase 2 (Homo sapiens) (Q5S007 whole entry): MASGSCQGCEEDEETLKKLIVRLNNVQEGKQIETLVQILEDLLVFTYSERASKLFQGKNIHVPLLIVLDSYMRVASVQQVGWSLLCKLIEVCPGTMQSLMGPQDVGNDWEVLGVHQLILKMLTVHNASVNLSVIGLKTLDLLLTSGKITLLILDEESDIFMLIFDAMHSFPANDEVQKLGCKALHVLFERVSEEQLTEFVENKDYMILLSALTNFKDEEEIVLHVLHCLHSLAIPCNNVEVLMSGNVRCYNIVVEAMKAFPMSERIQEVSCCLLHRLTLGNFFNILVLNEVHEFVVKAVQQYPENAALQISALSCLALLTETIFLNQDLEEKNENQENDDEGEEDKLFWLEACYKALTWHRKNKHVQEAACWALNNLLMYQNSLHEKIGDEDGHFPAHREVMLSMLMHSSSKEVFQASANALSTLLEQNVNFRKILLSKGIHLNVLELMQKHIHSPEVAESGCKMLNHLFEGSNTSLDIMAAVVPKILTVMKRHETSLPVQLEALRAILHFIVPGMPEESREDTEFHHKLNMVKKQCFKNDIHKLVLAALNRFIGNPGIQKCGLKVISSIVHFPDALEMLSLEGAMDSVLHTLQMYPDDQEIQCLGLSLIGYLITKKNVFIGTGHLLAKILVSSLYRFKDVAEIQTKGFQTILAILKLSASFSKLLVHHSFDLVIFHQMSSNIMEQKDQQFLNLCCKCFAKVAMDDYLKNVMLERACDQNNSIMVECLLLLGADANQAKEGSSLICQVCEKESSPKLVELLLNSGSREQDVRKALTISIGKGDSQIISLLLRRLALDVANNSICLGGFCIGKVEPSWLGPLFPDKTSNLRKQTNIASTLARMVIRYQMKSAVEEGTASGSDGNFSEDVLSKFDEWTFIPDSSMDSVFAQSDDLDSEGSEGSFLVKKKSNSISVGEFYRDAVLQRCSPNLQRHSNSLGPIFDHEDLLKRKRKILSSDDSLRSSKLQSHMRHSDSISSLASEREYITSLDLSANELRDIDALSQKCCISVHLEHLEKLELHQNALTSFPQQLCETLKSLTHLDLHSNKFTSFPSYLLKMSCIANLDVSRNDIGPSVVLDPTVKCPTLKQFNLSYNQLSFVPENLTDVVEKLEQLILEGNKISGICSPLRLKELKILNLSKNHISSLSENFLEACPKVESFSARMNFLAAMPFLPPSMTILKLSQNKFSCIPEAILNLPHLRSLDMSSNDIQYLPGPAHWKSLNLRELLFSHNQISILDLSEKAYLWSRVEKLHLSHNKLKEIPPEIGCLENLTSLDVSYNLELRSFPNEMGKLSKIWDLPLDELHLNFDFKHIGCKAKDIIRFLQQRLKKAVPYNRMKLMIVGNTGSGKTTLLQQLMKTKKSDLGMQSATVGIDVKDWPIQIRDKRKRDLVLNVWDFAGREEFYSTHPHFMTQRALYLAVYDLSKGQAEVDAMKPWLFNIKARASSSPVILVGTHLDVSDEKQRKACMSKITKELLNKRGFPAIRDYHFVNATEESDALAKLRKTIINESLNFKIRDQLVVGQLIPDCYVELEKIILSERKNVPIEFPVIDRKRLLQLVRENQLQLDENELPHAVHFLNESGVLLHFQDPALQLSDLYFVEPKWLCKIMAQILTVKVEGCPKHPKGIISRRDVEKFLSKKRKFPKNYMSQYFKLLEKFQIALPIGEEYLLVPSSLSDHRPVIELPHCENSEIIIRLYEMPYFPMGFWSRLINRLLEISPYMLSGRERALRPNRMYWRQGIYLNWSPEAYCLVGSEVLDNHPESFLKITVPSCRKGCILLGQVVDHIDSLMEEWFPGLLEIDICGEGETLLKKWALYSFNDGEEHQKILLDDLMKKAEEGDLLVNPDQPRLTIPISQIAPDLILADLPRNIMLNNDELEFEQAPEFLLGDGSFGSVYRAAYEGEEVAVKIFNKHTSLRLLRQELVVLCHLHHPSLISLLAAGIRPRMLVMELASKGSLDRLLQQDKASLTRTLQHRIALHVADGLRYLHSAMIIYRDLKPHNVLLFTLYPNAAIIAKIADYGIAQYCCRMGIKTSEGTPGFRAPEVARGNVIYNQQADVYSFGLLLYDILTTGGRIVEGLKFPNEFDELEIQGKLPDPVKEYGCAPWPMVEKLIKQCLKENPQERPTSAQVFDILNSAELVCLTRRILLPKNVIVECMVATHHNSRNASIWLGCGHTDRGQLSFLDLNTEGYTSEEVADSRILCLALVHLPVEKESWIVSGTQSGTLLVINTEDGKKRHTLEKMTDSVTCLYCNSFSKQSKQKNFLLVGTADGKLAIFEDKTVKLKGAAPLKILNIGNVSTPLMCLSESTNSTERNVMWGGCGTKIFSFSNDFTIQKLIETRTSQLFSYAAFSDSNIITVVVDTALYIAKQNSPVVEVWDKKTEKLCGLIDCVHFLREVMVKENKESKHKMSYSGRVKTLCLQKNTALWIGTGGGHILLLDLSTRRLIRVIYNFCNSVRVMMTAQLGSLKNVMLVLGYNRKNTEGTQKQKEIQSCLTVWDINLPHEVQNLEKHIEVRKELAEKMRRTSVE
For experiment [5] the target is unchanged. The following applies: at 1 µM.
In experiment [6] the test system is Leucine-rich repeat serine/threonine-protein kinase 2 (Homo sapiens), Q5S007 [G2019S]. To be noted: at 0.1 µM.
Sequence of Leucine-rich repeat serine/threonine-protein kinase 2 (Homo sapiens), Q5S007 [G2019S] (Q5S007 whole entry G2019S): as the sequence (Q5S007 whole entry) above, with G2019S counted along it
Experiment [7] shares this test system. To be noted: at 1 µM.

Sequence of RAF proto-oncogene serine/threonine-protein kinase (Homo sapiens) (P04049 whole entry): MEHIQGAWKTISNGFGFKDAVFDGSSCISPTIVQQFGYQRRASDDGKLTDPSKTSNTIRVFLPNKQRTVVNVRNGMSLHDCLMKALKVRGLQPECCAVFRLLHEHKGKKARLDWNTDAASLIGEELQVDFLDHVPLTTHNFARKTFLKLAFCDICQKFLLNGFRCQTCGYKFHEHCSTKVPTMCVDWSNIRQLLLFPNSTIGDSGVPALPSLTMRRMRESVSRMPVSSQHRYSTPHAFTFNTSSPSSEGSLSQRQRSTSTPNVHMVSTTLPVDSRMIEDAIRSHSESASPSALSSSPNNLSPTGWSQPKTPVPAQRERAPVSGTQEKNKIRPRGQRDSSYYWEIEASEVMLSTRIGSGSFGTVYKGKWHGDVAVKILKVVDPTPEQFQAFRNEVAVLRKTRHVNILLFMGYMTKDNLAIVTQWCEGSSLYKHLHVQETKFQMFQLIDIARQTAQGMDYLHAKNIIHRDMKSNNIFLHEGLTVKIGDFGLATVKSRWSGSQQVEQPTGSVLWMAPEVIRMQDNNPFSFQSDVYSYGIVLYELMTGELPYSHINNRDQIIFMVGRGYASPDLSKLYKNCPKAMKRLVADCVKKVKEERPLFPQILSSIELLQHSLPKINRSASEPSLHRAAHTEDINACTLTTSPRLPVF

Consider `COc1cc(N2CCN(C(C)C)CC2)ccc1Nc1nc(Nc2ccc(F)cc2C(=O)NC[C@@H](O)CO)c2cc[nH]c2n1`, for which the inhibition came to 2.01% in experiment [1]; 3.02% in experiment [2]; 2.5% in experiment [3]; 10.5% in experiment [4]; 14.5% in experiment [5]; 48.9% in experiment [6]. Further, in experiment [7], the inhibition amounted to 55.5%.

Regarding `Cc1ccc(C(=O)NC2CCC2)cc1-c1ccc(C(=O)NCC2CC2)cc1`, the inhibition in experiment [1] was -1.36%; in experiment [2] it was 3.77%; in experiment [3] it was 1.51%; in experiment [4], 2.63%; in experiment [5], 2.18%; in experiment [6] it was 2.78%. The inhibition in experiment [7] was 5.64%.

With `Fc1ccc(-c2ncn(CCCN3CCOCC3)c2-c2ccncc2)cc1`, the inhibition in experiment [1] is -5.69%; in experiment [2] it was 3.04%; in experiment [3] it was -0.71%; in experiment [4], 0.7%; in experiment [5], 3.28%; in experiment [6] it was 1.27%. Moreover, the inhibition in experiment [7] amounted to 4.28%.

Turning to `Cc1ccc(C(=O)NC(C)C)cc1-c1ccc(C(=O)NCC2CC2)cc1`, the inhibition in experiment [1] was -1.23%; in experiment [2] it was -1.36%; in experiment [3] it was -0.58%; in experiment [4] it was -0.57%; in experiment [5], -1.69%; in experiment [6], 0.59%. In addition, the inhibition in experiment [7] came out at 2.07%.

Turning to `N#Cc1ccc(Oc2nccc(-c3c(-c4ccc(F)cc4)ncn3C3CCNCC3)n2)cc1`, the inhibition in experiment [1] was -0.95%; in experiment [2] it was 2.17%; in experiment [3] it was 2.43%; in experiment [4], 2.8%; in experiment [5], 3.91%; in experiment [6], 4.91%. Further, the inhibition in experiment [7] amounted to 4.95%.

For `CCc1ccc(Oc2nccc(-c3c(-c4ccc(F)cc4)ncn3C3CCNCC3)n2)cc1`, the inhibition is -0.51% in experiment [1]; 2.21% in experiment [2]; 2.52% in experiment [3]; 0.68% in experiment [4]; 6% in experiment [5]; 3.1% in experiment [6]. Besides, the inhibition in experiment [7] was 6.63%.

With `O=C1Nc2ccc(I)cc2C1=Cc1cc(Br)c(O)c(Br)c1`, the inhibition in experiment [1] turned out to be 11.3%; in experiment [2] it was 1.47%; in experiment [3], 2.1%; in experiment [4], 19.2%; in experiment [5] it was 71.9%; in experiment [6], 37.4%. Also, the inhibition in experiment [7] was found to be 78%.

In the case of `NS(=O)(=O)c1ccc(Nc2cc(-c3ccc(O)c(F)c3)n[nH]2)cc1`, the inhibition in experiment [1] was 0.94%; in experiment [2], 3.6%; in experiment [3] it was -1.08%; in experiment [4], 1.51%; in experiment [5], 13.2%; in experiment [6], 4.54%. In experiment [7], the inhibition is 29.7%.

With `CNC(=O)c1cncc(/C=C/c2c(C)cccc2C)c1`, the inhibition in experiment [1] is -0.25%; in experiment [2], -1.78%; in experiment [3], 0.42%; in experiment [4] it was -5.56%; in experiment [5], -1.97%; in experiment [6], -3.85%. Moreover, in experiment [7], the inhibition was -1.34%.

In the case of `NS(=O)(=O)c1ccc(N/N=C2\C(=O)Nc3ccc(-c4cnco4)cc32)cc1`, the inhibition is -0.01% in experiment [1]; 0.31% in experiment [2]; 1.08% in experiment [3]; 9.37% in experiment [4]; 52.5% in experiment [5]; 32.2% in experiment [6]. Besides, in experiment [7], the inhibition amounted to 55.8%.

Turning to `COc1cc2ncn(-c3cc(OCc4cccs4)c(C(N)=O)s3)c2cc1OC`, the inhibition in experiment [1] was 6.17%; in experiment [2], -3.1%; in experiment [3], 1.66%; in experiment [4], 2.29%; in experiment [5], 9.04%; in experiment [6] it was 15.9%. Also, in experiment [7], the inhibition was 54%.

On to `CCS(=O)(=O)c1ccc(OC)c(Nc2ncc(-c3ccccc3Cl)o2)c1`, for which the inhibition was -2.68% in experiment [1]; -1.05% in experiment [2]; 3.5% in experiment [3]; 2.06% in experiment [4]; 10.3% in experiment [5]; 1.06% in experiment [6]. Further, the inhibition in experiment [7] came out at 13.4%.

On to `O=C1Nc2ccccc2/C1=C/Nc1ccc(-n2cncn2)cc1`, for which the inhibition in experiment [1] was found to be 5.44%; in experiment [2], 2.2%; in experiment [3], 2.52%; in experiment [4], 4.2%; in experiment [5], 9.2%; in experiment [6], 6.6%. In experiment [7], the inhibition was determined as 23.9%.

As to `CN(c1ccc(NC(=O)Nc2c(Cl)cccc2Cl)cc1)c1ccnc(Nc2cccc(CS(C)(=O)=O)c2)n1`, the inhibition in experiment [1] was found to be 1.82%; in experiment [2] it was 0.17%; in experiment [3] it was 1.26%; in experiment [4], 12.2%; in experiment [5], 15.4%; in experiment [6], 9.38%. In addition, in experiment [7], the inhibition is 20.4%.

On to `COc1ccc(-c2ccc3c(NC(=O)C4CC4)n[nH]c3n2)cc1`, for which the inhibition in experiment [2] is 2.75%; in experiment [3], 0.45%; in experiment [4], 1.6%; in experiment [5], 5.11%; in experiment [6], 2.17%; in experiment [7] it was 3.39%.

As to `Fc1ccc(-c2ncn(C3CCNCC3)c2-c2ccnc(Oc3ccc(F)c(F)c3)n2)cc1`, the inhibition in experiment [1] is -0.68%; in experiment [2], 1.33%; in experiment [3] it was 1.17%; in experiment [4] it was -3.16%; in experiment [5] it was -4.05%; in experiment [6], 0.63%. Moreover, in experiment [7], the inhibition amounted to 2.39%.

Consider `C[C@@H](Oc1cc(-n2cnc3ccc(OCC4CCN(C)CC4)cc32)sc1C(N)=O)c1ccccc1Cl`, for which the inhibition in experiment [1] amounted to 8.07%; in experiment [2], 2.66%; in experiment [3] it was 6.25%; in experiment [4], 8.16%; in experiment [5], 17.3%; in experiment [6], 11.1%. Moreover, the inhibition in experiment [7] worked out at 33.5%.
